Experimental data: PubChem BioAssay AID1347145 (National Center for Advancing Translational Sciences (NCATS), 2019)
Records with an inconclusive call do not appear. Active and inactive are the calls of the source. Calls follow the shape of the dose curve; as a rule, active = well fitted inhibition curve with a large enough effect; inconclusive = small, poorly fitted or top-dose-only effect; inactive = no such curve, though single readings can be large or run the other way.

Molecular target: N-terminal Xaa-Pro-Lys N-methyltransferase 1 (Homo sapiens) (UniProt Q9BV86)
Sequence (Q9BV86 whole entry, looked up): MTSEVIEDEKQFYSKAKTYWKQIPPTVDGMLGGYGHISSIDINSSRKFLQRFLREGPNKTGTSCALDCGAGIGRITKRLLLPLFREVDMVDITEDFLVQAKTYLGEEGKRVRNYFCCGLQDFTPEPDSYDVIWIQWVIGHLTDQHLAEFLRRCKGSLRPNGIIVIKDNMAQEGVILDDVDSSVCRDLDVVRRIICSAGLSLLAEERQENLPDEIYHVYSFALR
Experiment: qHTS Assay for Inhibitors of N-terminal methyltransferase 1 (NTMT1): MTaseGlo Assay Confirmatory Screen, Round 1
Settings: Recombinant NTMT1, MTase-Glo SAH luminescence; series mostly up to 57.1 µM
Procedure, shortened: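 Luminescence from MTase-Glo conversion of SAH to ATP measured activity after a 30 min RT reaction with 1 µM SPKRIA substrate, 100 µM SAM and 125 nM enzyme. Normalization used no-enzyme and DMSO controls, followed by Hill fitting.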

Potency, inactive:
CNc1nc(NC2CC2)c2cc(OC)c(OC)cc2n1
Nc1nc(Cl)nc2c1ncn2[C@@H]1O[C@H](CO)[C@@H](O)[C@@H]1F
COc1cc2nc(N3CCCCC3)nc(NC3CCN(C)CC3)c2cc1OC
Nc1ncnc2c1[nH]c(=O)n2C1OC(CO)C(O)C1O (configuration not stated)
OC[C@@H]1O[C@@H](n2cnc3c(NC4CCCC4)ncnc32)[C@H](O)[C@H]1O
C[C@H](Cc1ccccc1)Nc1ncnc2c1ncn2[C@@H]1O[C@H](CO)[C@@H](O)[C@H]1O
COc1cc2nc(N(C)C)nc(NC3CC3)c2cc1OC
COc1cc2c(NC3CCN(C(C)C)CC3)nc(N3CCCN(C)CC3)nc2cc1OCCOCCN(C)C
CNC(=O)[C@H]1O[C@H](n2cnc3c(NCc4cccc(I)c4)ncnc32)[C@@H](O)[C@@H]1O
OCC1OC(n2cnc3c(=S)nc[nH]c32)C(O)C1O (configuration not stated)
COc1cc2nc(N3CC[C@@H](N(C)C)C3)nc(NC3CC3)c2cc1OC
COc1cc2nc(N3CCCN(C)CC3)nc(NC3CCN(C)CC3)c2cc1OC
CNc1nc2c(N)ncnc2n1[C@@H]1O[C@@H]2COP(=O)(O)O[C@H]2[C@H]1O
OC[C@@H]1O[C@@H](n2cnc3c(N[C@H]4CCC[C@@H]4O)ncnc32)[C@H](O)[C@H]1O
OC[C@H]1O[C@@H](n2cnc3c(Nc4ccccc4)ncnc32)[C@H](O)[C@@H]1O
C[C@@H](Cc1ccccc1)Nc1ncnc2c1ncn2[C@@H]1O[C@H](CO)[C@@H](O)[C@H]1O
CC(C)=CCNc1ncnc2c1ncn2[C@@H]1O[C@H](CO)[C@@H](O)[C@H]1O
COc1cc2c(NC3CCN(CC4CCCCC4)CC3)nc(N3CCCCC3)nc2cc1OCCCN1CCCCC1
OCC1OC(n2cnc3c(NCc4ccco4)ncnc32)C(O)C1O (configuration not stated)
COc1cc2nc(Nc3ccccc3)nc(NC3CC3)c2cc1OC
Nc1ncnc2c1ncn2[C@@H]1O[C@H](CSCC[C@H](N)C(=O)O)[C@@H](O)[C@H]1O
Cc1ccccc1CNc1ncnc2c1ncn2[C@@H]1O[C@H](CO)[C@@H](O)[C@H]1O
COc1cc2c(NC3CCN(C)CC3)nc(N3CCCN(C)CC3)nc2cc1OCCOCCN1CCCC1
COc1cc2nc(N3CCCCC3)nc(NC3CCN(Cc4ccccc4)CC3)c2cc1OC
Nc1ncnc2c1ncn2[C@@H]1O[C@H](COP(=O)(O)O)[C@@H](O)[C@H]1O
COc1cc2nc(NC3CCN(C)CC3)nc(NC3CCN(C)CC3)c2cc1OC
Nc1ncnc2c1ncn2C1O[C@H](COP(=O)(O)O)[C@@H](O)[C@H]1O (some centres not stated)
Nc1nc(Nc2ccccc2)nc2c1ncn2[C@@H]1O[C@H](CO)C(O)[C@H]1O (some centres not stated)
Nc1ncnc2c1ncn2[C@@H]1O[C@H](CO)[C@@H](O)[C@H]1O
C[C@H](Cc1ccccc1)Nc1ncnc2c1ncn2[C@@H]1O[C@H](CO)C(O)[C@H]1O (some centres not stated)
Cc1cc2nc3c(=O)[nH]c(=O)nc-3n(C[C@H](O)[C@H](O)[C@H](O)COP(=O)(O)OP(=O)(O)OC[C@H]3O[C@@H](n4cnc5c(N)ncnc54)[C@H](O)[C@H]3O)c2cc1C
C[S+](CCC(N)C(=O)O)CC1O[C@@H](n2cnc3c(N)ncnc32)C(O)C1O (some centres not stated)
Nc1ncnc2c1ncn2C1OC(COP(=O)(O)O)C(O)C1O (configuration not stated)
COc1cc2c(NC3CCN(C4CCCCC4)CC3)nc(N3CCCCCC3)nc2cc1OCCCN1CCCCC1
COc1cc2nc(N3CCN(C)CC3)nc(NCCC3CC3)c2cc1OC
C=C1O[C@@](CO)(n2cnc3c(N)ncnc32)[C@H](O)[C@@H]1O
CSc1nc(N)c2ncn([C@@H]3O[C@H](COP(=O)(O)OP(=O)(O)O)C(O)[C@H]3O)c2n1 (some centres not stated)
